PubChem BioAssay AID1159580 (chemical genetic matrix, 2015)
Screen size: about 5,500 compounds; about 2,000 (36%) were called active. Inconclusive results (about 18%) are left out. Cut-off read from the data, not from the text of the source: active = normalized growth mostly below about 0.91 (no sharp cut-off); inconclusive = no clear call, values can overlap the other calls; inactive = mostly above about 0.92. Some of the results follow.

Test: chemical genetic growth profiling, strain panel (AID 1159580);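 note: tested at 20 µM; growth read once vehicle control cultures reached saturation at 30 °C; 1 = growth at the plate median or of vehicle wells; lower values mean less growth of the strain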
Conditions: growth OD
[1] = S. cerevisiae deletion strains, locus YDL101C, strain DUN1, active compounds read low
[2] = S. cerevisiae deletion strains, locus YHR030C, strain SLT2, active compounds read low
[3] = S. cerevisiae deletion strains, locus YJL095W, strain BCK1, active compounds read low
[4] = S. cerevisiae deletion strains, locus YOR061W, strain CKA2, active compounds read low

Measured: normalized growth

C/C(=N/NC(N)=S)c1ccccn1
inactive: S. cerevisiae deletion strains, locus YAR019C, strain CDC15, active compounds read low 0.962 | S. cerevisiae deletion strains, locus YBL105C, strain PKC1, active compounds read low 0.98 | S. cerevisiae deletion strains, locus YBR135W, strain CKS1, active compounds read low 0.971 | S. cerevisiae deletion strains, locus YBR136W, strain MEC1, active compounds read low 0.962 | S. cerevisiae deletion strains, locus YBR160W, strain CDC28, active compounds read low 0.985 | S. cerevisiae deletion strains, locus YDL017W, strain CDC7, active compounds read low 0.987 | S. cerevisiae deletion strains, locus YDL028C, strain MPS1, active compounds read low 0.97 | [1] 0.982 | S. cerevisiae deletion strains, locus YDL108W, strain KIN28, active compounds read low 0.97 | S. cerevisiae deletion strains, locus YDL132W, strain cdc53, active compounds read low 0.949 | S. cerevisiae deletion strains, locus YDL214C, strain PRR2, active compounds read low 0.932 | S. cerevisiae deletion strains, locus YDR052C, strain DBF4, active compounds read low 0.963 | S. cerevisiae deletion strains, locus YDR054C, strain cdc34, active compounds read low 0.944 | S. cerevisiae deletion strains, locus YDR226W, strain ADK1, active compounds read low 0.971 | S. cerevisiae deletion strains, locus YDR477W, strain SNF1, active compounds read low 0.878 | S. cerevisiae deletion strains, locus YER123W, strain YCK3, active compounds read low 0.874 | S. cerevisiae deletion strains, locus YER133W, strain GLC7, active compounds read low 0.889 | S. cerevisiae deletion strains, locus YFL009W, strain cdc4, active compounds read low 0.939 | S. cerevisiae deletion strains, locus YFL029C, strain CAK1, active compounds read low 0.945 | S. cerevisiae deletion strains, locus YFR003C, strain YPI1, active compounds read low 0.985 | S. cerevisiae deletion strains, locus YFR019W, strain FAB1, active compounds read low 0.908 | S. cerevisiae deletion strains, locus YFR028C, strain CDC14, active compounds read low 0.962 | S. cerevisiae deletion strains, locus YGR040W, strain KSS1, active compounds read low 0.875 | S. cerevisiae deletion strains, locus YGR052W, strain FMP48, active compounds read low 0.951 | S. cerevisiae deletion strains, locus YGR092W, strain DBF2, active compounds read low 0.833 | [2] 0.861 | S. cerevisiae deletion strains, locus YHR079C, strain IRE1, active compounds read low 0.779 | S. cerevisiae deletion strains, locus YHR082C, strain KSP1, active compounds read low 0.932 | S. cerevisiae deletion strains, locus YHR205W, strain SCH9, active compounds read low 0.957 | S. cerevisiae deletion strains, locus YIL147C, strain SLN1, active compounds read low 0.958 | [3] 0.871 | S. cerevisiae deletion strains, locus YJL128C, strain PBS2, active compounds read low 0.975 | S. cerevisiae deletion strains, locus YJL157C, strain FAR1, active compounds read low 0.88 | S. cerevisiae deletion strains, locus YJR016C, strain ILV3, active compounds read low 0.967 | S. cerevisiae deletion strains, locus YJR066W, strain TOR1 (second series), active compounds read low 0.874 | S. cerevisiae deletion strains, locus YJR066W, strain TOR1, active compounds read low 0.881 | S. cerevisiae deletion strains, locus YKL048C, strain ELM1, active compounds read low 0.941 | S. cerevisiae deletion strains, locus YKL067W, strain YNK1, active compounds read low 0.951 | S. cerevisiae deletion strains, locus YKL101W, strain HSL1, active compounds read low 0.91 | S. cerevisiae deletion strains, locus YKL193C, strain SDS22, active compounds read low 0.971 | S. cerevisiae deletion strains, locus YKL203C, strain TOR2, active compounds read low 0.9 | S. cerevisiae deletion strains, locus YLR113W, strain HOG1, active compounds read low 0.93 | S. cerevisiae deletion strains, locus YLR133W, strain CKI1, active compounds read low 0.911 | S. cerevisiae deletion strains, locus YLR403W, strain SFP1, active compounds read low 0.843 | S. cerevisiae deletion strains, locus YML070W, strain DAK1, active compounds read low 0.918 | S. cerevisiae deletion strains, locus YMR001C, strain CDC5, active compounds read low 0.967 | S. cerevisiae deletion strains, locus YMR205C, strain PFK2 (second series), active compounds read low 0.945 | S. cerevisiae deletion strains, locus YMR277W, strain FCP1, active compounds read low 0.978 | S. cerevisiae deletion strains, locus YNL006W, strain LST8, active compounds read low 0.988 | S. cerevisiae deletion strains, locus YNL020C, strain ARK1, active compounds read low 0.917 | S. cerevisiae deletion strains, locus YNL161W, strain CBK1, active compounds read low 0.978 | S. cerevisiae deletion strains, locus YNL183C, strain NPR1, active compounds read low 0.895 | S. cerevisiae deletion strains, locus YNL207W, strain RIO2, active compounds read low 0.936 | S. cerevisiae deletion strains, locus YNL222W, strain SSU72, active compounds read low 0.977 | S. cerevisiae deletion strains, locus YNL307C, strain MCK1 (second series), active compounds read low 0.862 | S. cerevisiae deletion strains, locus YOL078W, strain AVO1, active compounds read low 0.964 | S. cerevisiae deletion strains, locus YOL136C, strain PFK27, active compounds read low 0.957 | [4] 0.891 | S. cerevisiae deletion strains, locus YOR119C, strain RIO1, active compounds read low 0.906 | S. cerevisiae deletion strains, locus YOR231W, strain MKK1, active compounds read low 0.875 | S. cerevisiae deletion strains, locus YOR329C, strain SCD5, active compounds read low 0.968 | S. cerevisiae deletion strains, locus YPL031C, strain PHO85, active compounds read low 0.863 | S. cerevisiae deletion strains, locus YPL153C, strain RAD53, active compounds read low 0.828 | S. cerevisiae deletion strains, locus YPL204W, strain HRR25, active compounds read low 0.85 | S. cerevisiae deletion strains, locus YPL209C, strain IPL1, active compounds read low 0.98 | S. cerevisiae deletion strains, locus YPL256C, strain CLN2, active compounds read low 0.951 | S. cerevisiae deletion strains, locus YPR025C, strain CCL1, active compounds read low 0.975 | S. cerevisiae deletion strains, locus YPR106W, strain ISR1, active compounds read low 0.984 | S. cerevisiae deletion strains, locus YPR111W, strain DBF20, active compounds read low 0.983 | S. cerevisiae deletion strains, strain NNK1, active compounds read low 0.993 | S. cerevisiae deletion strains, strain TSCII, active compounds read low 0.975

O=C1C[C@@H](c2ccccc2)Oc2cc(O)cc(O)c21
active: S. cerevisiae deletion strains, locus YDL192W, strain arf1, active compounds read low 0.871 | S. cerevisiae deletion strains, locus YDR318W, strain mcm21, active compounds read low 0.875 | S. cerevisiae deletion strains, locus YDR502C, strain sam2, active compounds read low 0.892 | S. cerevisiae deletion strains, locus YGL248W, strain PDE1, active compounds read low 0.884 | S. cerevisiae deletion strains, locus YGR135W, strain pre9, active compounds read low 0.843 | S. cerevisiae deletion strains, locus YGR252W, strain gcn5, active compounds read low 0.595 | S. cerevisiae deletion strains, locus YKL009W, strain mrt4, active compounds read low 0.847 | S. cerevisiae deletion strains, locus YKR001C, strain vps1, active compounds read low 0.878 | S. cerevisiae deletion strains, locus YLR058C, strain SHM2, active compounds read low 0.887 | S. cerevisiae deletion strains, locus YLR342W, strain FKS1 (second series), active compounds read low 0.79 | S. cerevisiae deletion strains, locus YLR418C, strain cdc73, active compounds read low 0.711 | S. cerevisiae deletion strains, locus YML032C, strain rad52, active compounds read low 0.864 | S. cerevisiae deletion strains, locus YMR223W, strain ubp8, active compounds read low 0.862 | S. cerevisiae deletion strains, locus YNL298W, strain CLA4, active compounds read low 0.877 | S. cerevisiae deletion strains, locus YNL307C, strain MCK1, active compounds read low 0.901 | S. cerevisiae deletion strains, locus YOR184W, strain ser1, active compounds read low 0.757 | S. cerevisiae deletion strains, locus YPR167C, strain met16, active compounds read low 0.909
inactive: S. cerevisiae deletion strains, locus YBR021W, strain FUR4, active compounds read low 0.958 | S. cerevisiae deletion strains, locus YBR229C, strain ROT2, active compounds read low 0.927 | S. cerevisiae deletion strains, locus YCL029C, strain bik1, active compounds read low 0.939 | S. cerevisiae deletion strains, locus YDL035C, strain GPR1, active compounds read low 0.884 | S. cerevisiae deletion strains, locus YDL074C, strain BRE1, active compounds read low 0.858 | [1] 0.899 | S. cerevisiae deletion strains, locus YDL134C, strain PPH21, active compounds read low 0.903 | S. cerevisiae deletion strains, locus YDL185W, strain tfp1, active compounds read low 0.932 | S. cerevisiae deletion strains, locus YDR101C, strain arx1, active compounds read low 0.943 | S. cerevisiae deletion strains, locus YDR150W, strain NUM1, active compounds read low 0.949 | S. cerevisiae deletion strains, locus YDR162C, strain NBP2, active compounds read low 0.859 | S. cerevisiae deletion strains, locus YDR388W, active compounds read low 0.95 | S. cerevisiae deletion strains, locus YEL061C, strain CIN8, active compounds read low 0.957 | S. cerevisiae deletion strains, locus YER110C, active compounds read low 0.924 | S. cerevisiae deletion strains, locus YER155C, strain BEM2, active compounds read low 0.955 | S. cerevisiae deletion strains, locus YER167W, strain BCK2, active compounds read low 0.947 | S. cerevisiae deletion strains, locus YGL078C, strain dbp3, active compounds read low 0.947 | S. cerevisiae deletion strains, locus YGL086W, strain mad1, active compounds read low 1 | S. cerevisiae deletion strains, locus YGR078C, strain PAC10, active compounds read low 0.86 | [2] 0.97 | S. cerevisiae deletion strains, locus YHR079C, strain IRE1 (second series), active compounds read low 0.952 | S. cerevisiae deletion strains, locus YHR094C, strain hxt1, active compounds read low 0.934 | S. cerevisiae deletion strains, locus YHR129C, strain ARP1, active compounds read low 0.942 | S. cerevisiae deletion strains, locus YHR200W, strain rpn10, active compounds read low 0.942 | S. cerevisiae deletion strains, locus YIL066C, strain RNR3, active compounds read low 0.887 | S. cerevisiae deletion strains, locus YIL073C, strain SPO22, active compounds read low 0.91 | S. cerevisiae deletion strains, locus YIL125W, strain kgd1, active compounds read low 0.957 | S. cerevisiae deletion strains, locus YIR030C, strain dcg1, active compounds read low 0.942 | [3] 0.816 | S. cerevisiae deletion strains, locus YJL134W, strain LCB3, active compounds read low 0.963 | S. cerevisiae deletion strains, locus YJL168C, strain set2, active compounds read low 0.961 | S. cerevisiae deletion strains, locus YJL187C, strain SWE1 (second series), active compounds read low 0.893 | S. cerevisiae deletion strains, locus YJR043C, strain POL32, active compounds read low 0.906 | S. cerevisiae deletion strains, locus YJR075W, strain HOC1, active compounds read low 0.919 | S. cerevisiae deletion strains, locus YKL068W, active compounds read low 0.949 | S. cerevisiae deletion strains, locus YKL085W, strain MDH1 (second series), active compounds read low 0.929 | S. cerevisiae deletion strains, locus YKL085W, strain MDH1, active compounds read low 0.929 | S. cerevisiae deletion strains, locus YKL190W, strain CNB1, active compounds read low 0.955 | S. cerevisiae deletion strains, locus YLR039C, strain RIC1, active compounds read low 0.711 | S. cerevisiae deletion strains, locus YLR102C, strain apc9, active compounds read low 0.957 | S. cerevisiae deletion strains, locus YLR262C, strain YPT6, active compounds read low 0.656 | S. cerevisiae deletion strains, locus YLR268W, strain sec22, active compounds read low 0.943 | S. cerevisiae deletion strains, locus YLR330W, strain CHS5, active compounds read low 0.946 | S. cerevisiae deletion strains, locus YLR371W, strain rom2, active compounds read low 0.968 | S. cerevisiae deletion strains, locus YML016C, strain PPZ1, active compounds read low 0.96 | S. cerevisiae deletion strains, locus YML124C, strain tub3, active compounds read low 0.947 | S. cerevisiae deletion strains, locus YMR078C, strain ctf18, active compounds read low 0.929 | S. cerevisiae deletion strains, locus YMR307W, strain GAS1, active compounds read low 0.742 | S. cerevisiae deletion strains, locus YNL067W, strain RPL9B, active compounds read low 0.884 | S. cerevisiae deletion strains, locus YNL128W, strain TEP1, active compounds read low 0.936 | S. cerevisiae deletion strains, locus YNL153C, strain GIM3, active compounds read low 0.895 | S. cerevisiae deletion strains, locus YNL233W, strain BNI4, active compounds read low 0.886 | S. cerevisiae deletion strains, locus YNL250W, strain rad50, active compounds read low 0.954 | S. cerevisiae deletion strains, locus YNL271C, strain bni1, active compounds read low 0.93 | S. cerevisiae deletion strains, locus YNL322C, strain KRE1, active compounds read low 0.938 | S. cerevisiae deletion strains, locus YNR052C, strain pop2, active compounds read low 0.943 | S. cerevisiae deletion strains, locus YOL012C, strain htz1 0.987 | S. cerevisiae deletion strains, locus YOL147C, strain pex11, active compounds read low 0.933 | [4] 0.934 | S. cerevisiae deletion strains, locus YOR069W, strain VPS5, active compounds read low 0.943 | S. cerevisiae deletion strains, locus YOR136W, strain idh2, active compounds read low 0.968 | S. cerevisiae deletion strains, locus YOR144C, strain elg1, active compounds read low 0.945 | S. cerevisiae deletion strains, locus YOR316C, strain cot1, active compounds read low 0.943 | S. cerevisiae deletion strains, locus YPL055C, strain LGE1, active compounds read low 0.844 | S. cerevisiae deletion strains, locus YPL241C, strain CIN2, active compounds read low 0.955 | S. cerevisiae deletion strains, locus YPR119W, strain clb2, active compounds read low 0.949 | S. cerevisiae deletion strains, locus YPR141C, strain kar3, active compounds read low 0.955 | S. cerevisiae deletion strains, locus YPR163C, strain tif3, active compounds read low 0.927 | S. cerevisiae deletion strains, strain wtn01, active compounds read low 0.99 | S. cerevisiae strains, strain wild type, active compounds read low 0.927
